The structures appear in SMILES notation. Out of some 52,000 compounds screened, about 1,700 (3.3%) were called active. Rule as the data show it: active = survival mostly below about 52% (no sharp cut-off); inactive = mostly above about 56%. The full list was thinned out, with actives kept by preference.

The test system of the assay is Wild type. Put plainly: S. aureus survival, RN4220 and DeltatarO strains – OD600, teichoic acid synthesis inhibitors, primary screen (AID 463173). To be noted: S. aureus RN4220 wild type/DeltatarO growth, OD600, 18 h, hits give low values, screened at 18.75 µg/mL (by protocol).
With `Cc1cccc(-c2nnc(SCC(=O)OC(C)C)n2C)c1`, the survival was 106% (inactive).
Turning to `O=C(NCCc1nc2ccccc2n1Cc1ccccc1F)c1ccc(F)cc1`, the survival is 82% (inactive).
With `CCOc1ccc(-c2nc(CSCC(=O)NCc3ccc(C)cc3)c(C)o2)cc1` the figure was 73% (inactive); with `COc1cccc(-c2nc(-c3ccc(-c4ccccc4)nc3OC)no2)c1`, 2% (active); with `O=C(CCn1ccc2cc(S(=O)(=O)N3CCCC3)ccc21)NCc1cccc(Cl)c1`, -1% (active).
As for `CCOc1cc(C(=O)Nc2ccc3nc(N4CCN(C)CC4)cc(C)c3c2)cc(OCC)c1OCC`, the survival was 134% (inactive).
Consider `CC1CCN(S(=O)(=O)c2cc(C(=O)Nc3ccc(Br)cc3F)n(C)c2)CC1`, for which the survival is 77% (inactive).
With `O=C(COCc1cc(-c2ccc(F)cc2)on1)Nc1cccc(Cl)c1Cl` the figure was 64% (inactive); with `CCN1CCC(N(Cc2ccc(F)cc2)C(=O)Nc2cc(Cl)ccc2C(=O)OC)CC1`, 80% (inactive); with `CCCSc1nc2sc3c(c2c(=O)n1-c1ccc(C)cc1)CCCC3`, 5% (active).
For `Cc1cc(C)c(NC(=O)C(=O)NCCc2csc(-c3ccc(F)cc3)n2)c(C)c1`, the survival is 76% (inactive).
With `COc1cc2c(cc1OC)C(COc1ccccc1OC)N(C(=O)c1ccccc1OC)CC2` (configuration not stated), the survival is 73% (inactive).
Consider `CCc1ccc(C2C(C(=O)Nc3ccccc3C)=C(C)Nc3nc(SCc4cccc(OC)c4)nn32)cc1` (configuration not stated), for which the survival was 146% (inactive).
In the case of `CCc1cccc(CC)c1N(COC)C(=O)Cn1c(CC)nc2ccccc21`, the survival is 74% (inactive).
In the case of `COc1ccccc1N1CCN(CC(O)COc2ccc(Cl)c(C)c2)CC1` (configuration not stated), the survival is 66% (inactive).
`COc1cc(OC)c(NC(=O)c2cnn(-c3ccccc3)c2-n2cccc2)cc1Cl`: the survival is 80% (inactive).
Take `CCCCCc1ccc(-c2ccc(Br)cc2)nc1`: the survival is -3% (active).
For the compound `COc1cc(CN(CC2CCCO2)C(=O)c2ccc(F)cc2)cc(OC)c1OC` (configuration not stated), the survival was 86% (inactive).
Regarding `COc1ccc2oc(=O)c(-c3csc(-c4ccc(Br)cc4)n3)cc2c1`, the survival is 80% (inactive).
On to `Clc1ccc(CCNc2nc3ccccc3c3nc(-c4ccccc4)nn23)cc1`, for which the survival was 38% (inactive).
For `Cc1cc(C)n(-c2nc3ccccc3nc2Nc2cc(Cl)ccc2C)n1`, the survival is 131% (inactive).
As to `CC(C)(C)c1ccccc1NC(=O)CSc1nc(-c2cccs2)cc(C(F)(F)F)n1`, the survival is 10% (active).
Take `Cc1cccc(N2CCN(C(=O)C3CCN(Cc4nc(-c5ccc(Cl)cc5)oc4C)CC3)CC2)c1C`: the survival is 47% (inactive).
As to `CCNc1nc(NC(N)=S)nc(NC(C)(C)C)n1`, the survival is 112% (inactive).
As for `O=C(CSc1nc2c(c(=O)[nH]1)CN(Cc1ccc3c(c1)OCO3)CC2)Nc1ccccc1Cl`, the survival is 81% (inactive).
As to `O=C(CSc1c2c(nc3cc(Cl)ccc13)CCCC2)N1CCN(c2ccccc2)CC1`, the survival is 44% (inactive).
Regarding `COc1ccc(-c2c3c(=O)n(C)c(=O)n(C)c3c3n2-c2ccccc2NC3c2ccc(O)cc2O)cc1` (configuration not stated), the survival is -8% (active).
The figure for `CCCCN(CC)CCNC(=O)CCn1cnc2onc(-c3ccc(F)cc3)c2c1=O` is 72% (inactive); for `COC(=O)C1=NN(C(=O)c2cccc(OC)c2)C(C)(O)C1` (configuration not stated) it is 123% (inactive).
On to `O=c1c(S(=O)(=O)c2ccc(Cl)cc2)cn(Cc2ccc(F)cc2)c2ccc(F)cc12`, for which the survival was 130% (inactive).
With `COc1cc(NC(=O)c2ccc(C)cc2)ccc1NC(=O)c1cc2ccccc2o1`, the survival is 75% (inactive).
`COc1cccc(NS(=O)(=O)c2ccc3[nH]cc(C(=O)NC4CCCCC4)c(=O)c3c2)c1`: the survival is 50% (inactive).
The figure for `COc1cc(OC)c(NC(=O)Cn2cnc3nc4c(cc3c2=O)CCCC4)cc1Cl` is -6% (active); for `COc1cc(OC)c(N(C)C(=O)c2cc3c(s2)-c2ccccc2OC3)cc1Cl` it is 73% (inactive); for `CCc1ccc(NC(=O)CC2C(=O)OCCN2CC)cc1` (configuration not stated) it is -15% (active).
Turning to `CCc1ccc(NC(=O)CC(NCc2cccnc2)C(=O)O)cc1` (configuration not stated), the survival was 74% (inactive).
With `Cc1ccc(CNC(=O)CCc2c(C)nn(-c3ccc(N4CCOCC4)nn3)c2C)cc1`, the survival was 135% (inactive).
The figure for `COc1ccc(OC)c(CNC(=O)CN(c2ccc(C)cc2)S(=O)(=O)N(C)C)c1` is 80% (inactive); for `Cc1c(Cl)cccc1NC(=O)C(=O)NCCc1csc2nc(-c3ccccc3F)nn12` it is 1% (active).
With `COc1ccccc1-c1nc(SCC(=O)c2ccccc2)n[nH]1`, the survival was 77% (inactive).
Consider `COc1ccc2nc3oc(C(=O)Nc4cccc(C(F)(F)F)c4)cc3cc2c1`, for which the survival was 66% (inactive).
Turning to `Cn1c(-c2cccc(Br)c2)cnc1NCc1cccc(F)c1`, the survival was 27% (inactive).
Regarding `Cc1ccc(Cl)cc1N1CCN(CCNC(=O)Nc2ccccc2Cl)CC1`, the survival was 98% (inactive).
As to `CCOC(=O)c1c(C)[nH]c(CCC(=O)Nc2ccc(C)c(F)c2)c1C`, the survival was 70% (inactive).
For `COc1cc(C2c3c(-c4cc(C)ccc4O)n[nH]c3C(=O)N2Cc2ccco2)cc(OC)c1OC` (configuration not stated), the survival was 73% (inactive).
Consider `CCOC(=O)CSc1nc2c(sc3ccccc32)c(=O)n1CCc1ccccc1`, for which the survival is 75% (inactive).
Turning to `CCN(C(=O)c1cc2c(s1)-c1c(C)cccc1OC2)c1ccccc1F`, the survival was 96% (inactive).
Consider `CCn1cc2nc(SCc3c(F)cccc3Cl)n(CCc3ccccc3)c(=O)c2n1`, for which the survival was 64% (inactive).
Regarding `COCCn1c(CCC(=O)Nc2ccc(OC)c(OC)c2)nc2cccnc21`, the survival was 90% (inactive).
For the compound `CCOc1ccc(C2C(=O)N(C3CCCCCC3)CC(=O)N2Cc2ccccc2)cc1OC` (configuration not stated), the survival is 75% (inactive).
With `COc1cc2cc(CN(Cc3ccc4c(c3)OCO4)C(=O)NCc3ccccc3)c(=O)[nH]c2cc1OC`, the survival was 117% (inactive).
Take `Cc1ccc(-n2cnc3cc(C(=O)NCc4ccccc4Cl)ccc32)c(C)c1`: the survival is 10% (active).
As to `CCC(=O)N1CCc2cc(CNS(=O)(=O)c3cccs3)ccc21`, the survival is 89% (inactive).
Regarding `CC(C)CC(NC(=O)C1CCCCC1)C(=O)Nc1cccc(C(F)(F)F)c1` (configuration not stated), the survival is 64% (inactive).
With `Cc1cc(C)cc(NC(=O)CSc2oc(-c3cccs3)nc2S(=O)(=O)c2ccc(Br)cc2)c1`, the survival is 75% (inactive).
The figure for `O=c1[nH]c2ccc(NCc3ccc(-c4ccc(Cl)cc4)o3)cc2[nH]1` is 111% (inactive).
Regarding `CCN1CCN(CCCNC(=O)c2cc3c(s2)-c2ccccc2OC3)CC1`, the survival is 84% (inactive).
Take `O=S(=O)(c1ccc2nc(N3CCN(c4ccccc4)CC3)ccc2c1)N1CCCCC1`: the survival was 1% (active).
On to `Fc1ccc(Br)cc1C1C=C(c2ccc(Br)cc2)Nc2nnnn21` (configuration not stated), for which the survival was 81% (inactive).
Take `Cc1n[nH]c(=S)n1CC(=O)N1c2ccccc2CCc2ccccc21`: the survival is 102% (inactive).
In the case of `Cc1ccccc1C(=O)Nc1sc2c(c1C(=O)NCc1ccco1)CCC(C(C)(C)C)C2` (configuration not stated), the survival is 88% (inactive).
The figure for `COc1cc(NC(=O)N2c3ccccc3Sc3ccccc32)cc(OC)c1` is 65% (inactive).
Turning to `CCN1CCN(CCCNC(=O)Cn2c(-c3cccs3)cc3cc(F)ccc32)CC1`, the survival was 126% (inactive).
In the case of `COc1cc(NC(=O)N2CCN(c3cc(-c4noc(C)n4)ccc3C)CC2)cc(OC)c1OC`, the survival is 14% (active).
For `O=C(NCC1COc2ccccc2O1)c1cn(Cc2ccc(F)cc2)nn1` (configuration not stated), the survival was 107% (inactive).
As to `CCCCN(CCCC)CCNC(=O)CN1C(=O)CSc2ccc(S(=O)(=O)N3CCCCC3)cc21`, the survival was 110% (inactive).
For `CCc1ccccc1NC(=O)CC1NCCNC1=O` (configuration not stated), the survival is 87% (inactive).
Consider `CCOC(=O)Cc1c(C)nc2cc(-c3ccc(C(C)(C)C)cc3)nn2c1C`, for which the survival was -2% (active).
In the case of `CCOC(=O)c1cnc2ccc(OCC)cc2c1Nc1ccc(OCc2ccccc2Cl)cc1`, the survival was 5% (active).
Regarding `COc1ccccc1NC(=O)C1=C(C)Nc2nc(SCc3ccccc3)nn2C1c1ccncc1` (configuration not stated), the survival was 83% (inactive).
On to `CCC(=O)C1=C(c2cccc([N+](=O)[O-])c2)N(C(=O)CC)n2c(nnc2-c2ccccc2)S1`, for which the survival was 0% (active).
The figure for `COc1cccc(-c2ncnn2-c2sc3c(c2C#N)CCCCC3)c1OC` is 72% (inactive); for `Cc1cc(C)n(-c2nc3ccccc3nc2N2CCN(c3cccc(C(F)(F)F)c3)CC2)n1` it is 88% (inactive).
Take `CCc1ccc(NC(=O)CC2C(=O)N(c3cccc(OC)c3)C(=O)N2C2CCCC2)cc1` (configuration not stated): the survival is 120% (inactive).
Consider `CCOc1ccc(Cn2nnc3c(=O)[nH]c(C4CCN(C(=O)c5ccccc5)CC4)nc32)cc1`, for which the survival was 3% (active).
With `CC(C)(C)C1CCc2c(sc(NC(=O)c3ccncc3)c2C(=O)Nc2ccccc2Cl)C1` (configuration not stated) the figure was 84% (inactive); with `CCn1c(=O)cc(OCC(=O)N(C)c2ccc(OC)cc2)c2ccccc21`, 78% (inactive).
Take `CCC(C)NC(=O)CSc1c2c(nc3cc(Cl)ccc13)CCCC2` (configuration not stated): the survival was 82% (inactive).
As to `O=C(CCn1nnc(-c2cccs2)n1)NC1CCCCC1`, the survival was 115% (inactive).
`CCOC(=O)c1noc2ncn(CC(=O)Nc3ccc(F)cc3Cl)c(=O)c12`: the survival was -6% (active).
Regarding `CC(C)(C)OC(=O)N1CCC(c2c(C(=O)NCc3cccc(Cl)c3)cnn2-c2ccc(F)cc2)CC1`, the survival was 78% (inactive).
Turning to `Cc1cccc(N2CCN(C(c3ccccc3)c3nnc(-c4ccccc4Cl)o3)CC2)c1C` (configuration not stated), the survival is 52% (inactive).
In the case of `Cc1ccc2cccc(NC(=O)C(C)Oc3ccc(C)c(C)c3)c2n1` (configuration not stated), the survival was 83% (inactive).
Take `CCCCn1cc2c(c1-c1ccc(Cl)cc1)c(=O)n(C)c(=O)n2C`: the survival is 83% (inactive).
With `O=C(Nc1nc2ccccc2s1)c1ccc(S(=O)(=O)N2CCCC2)cc1` the figure was 80% (inactive); with `Cc1ccccc1C(=O)Nc1c(C)nc(Nc2ccccc2)nc1Nc1ccccc1`, 94% (inactive); with `CCc1ccc(OCC(=O)Nc2c(C(=O)c3ccccc3)oc3ccccc23)cc1`, 65% (inactive).
`Cc1ccc(-c2c(C(=O)NCCc3ccccc3)oc(=O)c3ccccc23)cc1`: the survival was 79% (inactive).
On to `COc1cccc(NC(=O)N(Cc2cn(C)c3ccccc23)C2CCCCCC2)c1`, for which the survival is 0% (active).
Consider `CCc1cccc(C)c1NC(=O)CN1CCCN(Cc2ccccc2Cl)S1(=O)=O`, for which the survival is 14% (active).
In the case of `CCc1nn2c(-c3ccccc3OC)ccnc2c1-c1ccc(F)cc1`, the survival is -11% (active).
With `COc1cccc(CNC(=O)CC(c2ccc(F)cc2)N2Cc3ccccc3C2=O)c1` (configuration not stated), the survival is 82% (inactive).
